Reference: PubChem BioAssay
Values joined by “and” are separate entries in the source; they are usually repeats but may differ in a detail not shown here. Identical values can stand only once. For some assays here: Entries with a potency or affinity are not part of this list. Where a structure was tested more than once in an assay, its records may differ in their call. Active and inactive are the calls of the source. Unless noted, the rule behind the calls is not given here.

Key:
[1] = antimalarial activity against Dd2 strain (AID 2302;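 active = growth inhibition above 50% at the single 2 µM test dose, taken to imply half-maximal potency below 2 µM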;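 note: 0% = DMSO untreated growth and 100% = chloroquine plus artemisinin killed control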); conditions: P. falciparum Dd2 in RBCs, LDH growth readout, 72 h; at 2 µM; stronger effect = higher value
[2] = HepG2 cytotoxicity, primary screen, cytotoxicity control for P. falciparum antimalarial project, cell-based, ATP luminescence (AID 2303;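 active = inhibition above 50%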;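 note: 0% = DMSO wells and 100% = digitonin-killed cells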); conditions: HepG2 viability, 24-48 h, at 10 µM, stronger effect = higher value
[3] = target: L-lactate dehydrogenase (Plasmodium falciparum (isolate CDC / Honduras)) (UniProt Q27743); assay: PfLDH activity inhibition – cell lysate, 3D7 strain, counter-screen for P. falciparum growth inhibition project (AID 2304);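 note: 0% = vehicle and 100% = reference inhibitor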; conditions: P. falciparum 3D7 crude extract, LDH APAD/NBT absorbance; at 2 µM; stronger effect = higher value
L-lactate dehydrogenase (Plasmodium falciparum (isolate CDC / Honduras)), sequence (Q27743 whole entry, looked up): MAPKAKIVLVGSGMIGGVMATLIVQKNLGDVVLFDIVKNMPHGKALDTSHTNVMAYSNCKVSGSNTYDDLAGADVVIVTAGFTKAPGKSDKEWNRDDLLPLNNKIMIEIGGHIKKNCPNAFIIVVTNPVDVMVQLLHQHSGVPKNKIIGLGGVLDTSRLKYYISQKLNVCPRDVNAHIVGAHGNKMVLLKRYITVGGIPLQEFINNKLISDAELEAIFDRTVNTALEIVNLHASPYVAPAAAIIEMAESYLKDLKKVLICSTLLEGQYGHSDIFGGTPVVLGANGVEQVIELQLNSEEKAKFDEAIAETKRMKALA

[4] = inhibition of 3D7 malaria parasite growth – strain 3D7 (AID 2306);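 note: 0% = DMSO wells and 100% = chloroquine plus artemisinin control wells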; conditions: P. falciparum 3D7 erythrocytic growth, LDH absorbance, 72 h; at 2 µM; stronger effect = higher value
[5] = target: Calcium-dependent protein kinase 1 (Plasmodium falciparum (isolate 3D7)) (UniProt P62344); assay: PfCDPK1 kinase inhibitors, biochemical, TCAMS library (AID 1159585; cut-off not given, nearly all actives have IC50 up to about 0.98 µM;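 note: inhibitors leave more ATP so luminescence rises with inhibition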); conditions: recombinant PfCDPK1, Kinase-Glo ATP depletion luminescence
Calcium-dependent protein kinase 1 (Plasmodium falciparum (isolate 3D7)), sequence (P62344 whole entry, looked up): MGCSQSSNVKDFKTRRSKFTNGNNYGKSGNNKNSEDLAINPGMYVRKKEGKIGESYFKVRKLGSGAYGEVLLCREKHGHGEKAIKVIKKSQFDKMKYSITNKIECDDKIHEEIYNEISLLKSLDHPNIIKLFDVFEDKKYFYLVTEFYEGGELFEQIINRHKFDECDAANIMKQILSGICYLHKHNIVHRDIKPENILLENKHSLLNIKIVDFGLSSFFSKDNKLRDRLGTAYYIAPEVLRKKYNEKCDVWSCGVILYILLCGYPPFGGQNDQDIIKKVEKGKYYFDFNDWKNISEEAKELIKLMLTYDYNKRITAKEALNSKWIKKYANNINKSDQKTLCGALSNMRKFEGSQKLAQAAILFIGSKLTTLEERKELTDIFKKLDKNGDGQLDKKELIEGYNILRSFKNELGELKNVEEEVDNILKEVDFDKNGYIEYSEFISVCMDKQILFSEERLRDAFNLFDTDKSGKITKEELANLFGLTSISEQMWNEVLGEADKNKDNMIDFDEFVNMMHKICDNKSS

[6] = target: Plasmodium falciparum protein kinase 6 (PK6, PF3D7_1337100) (UniProt Q8IDW1); assay: PfPK6 kinase inhibitors, biochemical, TCAMS library (AID 1159586); conditions: recombinant PfPK6, Kinase-Glo ATP depletion luminescence
Plasmodium falciparum protein kinase 6 (PK6, PF3D7_1337100), sequence (Q8IDW1 1-305): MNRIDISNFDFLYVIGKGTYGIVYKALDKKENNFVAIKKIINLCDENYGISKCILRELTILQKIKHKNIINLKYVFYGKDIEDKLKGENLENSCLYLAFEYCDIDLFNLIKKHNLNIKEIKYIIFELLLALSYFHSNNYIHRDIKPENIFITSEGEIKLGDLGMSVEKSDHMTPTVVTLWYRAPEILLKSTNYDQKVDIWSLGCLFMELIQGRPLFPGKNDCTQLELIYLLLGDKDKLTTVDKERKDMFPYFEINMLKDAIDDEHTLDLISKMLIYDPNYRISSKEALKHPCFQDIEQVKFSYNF

[7] = target: Protein kinase 7 (PK7), Plasmodium falciparum 3D7 (PF3D7_0213400) (UniProt Q7YTF7); assay: inhibition of Plasmodium PK7 catalytic activity – biochemical, TCAMS antimalarial set, Kinase-Glo luminescence (AID 1159587); conditions: recombinant PfPK7, Kinase-Glo ATP depletion luminescence
Protein kinase 7 (PK7), Plasmodium falciparum 3D7 (PF3D7_0213400), sequence (Q7YTF7 1-343): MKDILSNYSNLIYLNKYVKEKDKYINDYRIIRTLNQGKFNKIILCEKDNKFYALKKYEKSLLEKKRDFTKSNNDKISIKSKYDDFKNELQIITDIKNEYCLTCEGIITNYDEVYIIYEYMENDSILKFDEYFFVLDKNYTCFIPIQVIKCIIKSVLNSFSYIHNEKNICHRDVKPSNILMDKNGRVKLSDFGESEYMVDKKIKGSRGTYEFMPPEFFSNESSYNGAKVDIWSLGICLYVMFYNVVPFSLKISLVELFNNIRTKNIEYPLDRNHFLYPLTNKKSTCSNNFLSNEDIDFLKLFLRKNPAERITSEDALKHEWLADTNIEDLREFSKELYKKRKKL

[8] = target: Calcium-dependent protein kinase 4 (Plasmodium falciparum (isolate 3D7)) (UniProt Q8IBS5); assay: PfCDPK4 kinase inhibitors, biochemical, TCAMS library (AID 1159588; cut-off not given, nearly all actives have IC50 up to about 0.91 µM); conditions: recombinant PfCDPK4, Kinase-Glo ATP depletion luminescence
Calcium-dependent protein kinase 4 (Plasmodium falciparum (isolate 3D7)), sequence (Q8IBS5 whole entry, looked up): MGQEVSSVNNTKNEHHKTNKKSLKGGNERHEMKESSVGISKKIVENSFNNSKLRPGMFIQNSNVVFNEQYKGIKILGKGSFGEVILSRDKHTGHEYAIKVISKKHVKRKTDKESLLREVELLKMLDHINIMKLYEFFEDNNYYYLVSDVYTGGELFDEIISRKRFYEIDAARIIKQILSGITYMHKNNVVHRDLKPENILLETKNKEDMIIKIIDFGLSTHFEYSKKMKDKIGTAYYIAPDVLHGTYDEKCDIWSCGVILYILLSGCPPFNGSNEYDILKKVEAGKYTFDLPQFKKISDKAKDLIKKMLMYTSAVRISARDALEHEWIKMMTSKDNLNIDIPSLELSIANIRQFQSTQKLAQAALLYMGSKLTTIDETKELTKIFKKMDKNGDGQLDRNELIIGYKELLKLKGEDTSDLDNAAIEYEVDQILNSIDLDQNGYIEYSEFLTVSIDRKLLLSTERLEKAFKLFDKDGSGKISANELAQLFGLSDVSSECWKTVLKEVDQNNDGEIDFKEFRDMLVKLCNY

Compound | growth inhibition [1] | inhibition [2] | inhibition [3] | growth inhibition [4] | outcome [5] | outcome [6] | outcome [7] | outcome [8]
O=S(=O)(NC1CCC(CN2CCC(c3c[nH]c4ccccc34)CC2)CC1)c1ccc(Cl)c(Cl)c1 (stereo unspecified) | 32% (inactive) | 36% (inactive) | 0% (inactive) | 97% (active) | inactive | inactive | inactive | inactive
CC[C@H]1CN2CC[C@@H]1C[C@H]2[C@H](O)c1cc(N2CCSCC2)nc2ccc(OC)cc12 | 98% (active) | 2% (inactive) | 1% (inactive) | 99% (active) | inactive | inactive | inactive | inactive
O=C(NCc1ccccc1)c1nn(CCCN2CCC3(CC2)C(=O)NCN3c2ccccc2)cc1-c1ccc(Cl)c(Cl)c1 | 21% (inactive) | 6% (inactive) | -5% (inactive) | 88% (active) | inactive | inactive | inactive | inactive
CN(C)c1cccc(NC(=O)N[C@H]2N=C(c3ccccc3)c3ccccc3N(CC(=O)N3CCCC3)C2=O)c1 | 98% (active) | -5% (inactive) | -4% (inactive) | 98% (active) | inactive | inactive | inactive | inactive
COc1cccc(O)c1CNCC(O)c1cccc(C(F)(F)F)c1 (stereo unspecified) | 96% (active) | 31% (inactive) | 4% (inactive) | 98% (active) | inactive | inactive | inactive | inactive
COc1ccc(C(=O)[C@H]2C[C@@H]2CN2CC=C(c3c[nH]c4ccccc34)CC2)cc1 | 89% (active) | 12% (inactive) | 1% (inactive) | 95% (active) | inactive | inactive | inactive | inactive
CC1=CC(=O)[C@@H](O)[C@]2(C)[C@H]3[C@@]4(O)OC[C@@]35[C@@H](C[C@@H]12)OC(=O)C[C@H]5[C@@H](C)[C@H]4O | 98% (active) | 38% (inactive) | 4% (inactive) | 99% (active) | inactive | inactive | inactive | inactive
CC[C@H]1C[N+]2([O-])CC[C@@H]1C[C@H]2[C@H](O)c1cc(-c2ccccc2)nc2ccc(OC)cc12 | 97% (active) | -11% (inactive) | 0% (inactive) | 99% (active) | inactive | inactive | inactive | inactive
CCN(CC)CCN1C(=O)C(O)(c2ccccc2Cl)c2c1cc(C(N)=O)cc2C(F)(F)F (stereo unspecified) | 86% (active) | 16% (inactive) | -4% (inactive) | 101% (active) | inactive | inactive | inactive | inactive
Cc1ccc(CC(C)NCC(O)c2cccc(Cl)c2)cc1F (stereo unspecified) | 88% (active) | 1% (inactive) | -2% (inactive) | 95% (active) | inactive | inactive | inactive | inactive
CC[C@H]1CN2CC[C@@H]1C[C@H]2[C@H](O)c1cc(-c2cccnc2)nc2ccc(OC)cc12 | 99% (active) | 20% (inactive) | 3% (inactive) | 99% (active) | inactive | inactive | inactive | inactive
CC[C@H]1CN2CC[C@H]1C[C@H]2[C@H](OC(=O)c1ccccc1)c1cc(C#N)nc2ccc(OC)cc12 | 49% (inactive) | 19% (inactive) | -2% (inactive) | 97% (active) | inactive | inactive | inactive | inactive
O=C(c1cccs1)N(Cc1cccc(-c2ccc(CNC3CCCC3)cc2)c1)C1CCN(Cc2ccccc2)CC1 | 74% (active) | 20% (inactive) | 0% (inactive) | 90% (active) | inactive | inactive | inactive | inactive
O=C(/C=C/c1ccc(Cl)c(Cl)c1)NCCC1CCC(N2CCC(c3c[nH]c4ccccc34)CC2)CC1 (stereo unspecified) | 99% (active) | 91% (active) | -1% (inactive) | 102% (active) | inactive | inactive | inactive | inactive
COCCNCc1ccc(-c2cccc(CN(C(=O)CCC3CCCC3)C3CCN(Cc4ccccc4)CC3)c2)cc1 | 86% (active) | 50% (active) | -2% (inactive) | 91% (active) | inactive | inactive | inactive | inactive
O=C(/C=C/c1ccc(Cl)c(Cl)c1)NCCC1CCC(N2CCC(c3c[nH]c4ccc(O)cc34)CC2)CC1 (stereo unspecified) | 3% (inactive) | 19% (inactive) | -7% (inactive) | 102% (active) | inactive | inactive | inactive | inactive
O=C(/C=C/c1ccc(Cl)c(Cl)c1)N1CCC(CN2CCC(c3c(Br)[nH]c4ccccc34)CC2)CC1 | 99% (active) | 41% (inactive) | -4% (inactive) | 100% (active) | inactive | inactive | inactive | inactive
CN(c1cc(NC(=O)c2ccc(F)cc2)ccn1)C1CCN(Cc2cccc(F)c2)CC1 | 97% (active) | 13% (inactive) | 5% (inactive) | 100% (active) | inactive | inactive | inactive | inactive
COc1ccc(CC(C)NCC(O)c2cccc(Cl)c2F)cc1 (stereo unspecified) | 59% (active) | 3% (inactive) | -6% (inactive) | 88% (active) | inactive | inactive | inactive | inactive

Compound | growth inhibition [1] | inhibition [2] | inhibition [3] | growth inhibition [4] | outcome [5] | outcome [6] | outcome [7] | outcome [8]
CCOC(C(=O)OCC1CCCN(C)C1)(c1ccccc1)c1ccccc1 (stereo unspecified) | 3% (inactive) | 13% (inactive) | 0% (inactive) | 98% (active) | inactive | inactive | inactive | inactive
COc1ccc2[nH]cc(C3=CCN(Cc4ccccc4)CC3)c2c1 | 84% (active) | 51% (active) | -5% (inactive) | 90% (active) | inactive | inactive | inactive | inactive
O=C(/C=C/c1cccc(Cl)c1)NC1CCC(CN2CCC(c3c[nH]c4ccccc34)CC2)CC1 (stereo unspecified) | 55% (active) and 82% (active) | 35% (inactive) and 42% (inactive) | 0% (inactive) | 100% (active) and 101% (active) | inactive | inactive | inactive | inactive
COc1cccc(C=CC(=O)NC2CCC(CN3CCC(c4c[nH]c5ccccc45)CC3)CC2)c1OC (stereo unspecified) | 40% (inactive) | 37% (inactive) | -1% (inactive) | 102% (active) | inactive | inactive | inactive | inactive
O=C(/C=C/c1ccc(Cl)c(Cl)c1)NC1CCC(CN2CCC(c3c[nH]c4cc(C(F)(F)F)ccc34)CC2)CC1 (stereo unspecified) | 38% (inactive) and 85% (active) | 11% (inactive) and 40% (inactive) | 1% (inactive) and 6% (inactive) | 98% (active) and 102% (active) | inactive | inactive | inactive | inactive
O=C(/C=C/c1ccc(Cl)c(Cl)c1)N1CCC(CN2CCC(c3c[nH]c4ccc(NS(=O)(=O)c5cccs5)cc34)CC2)CC1 | 100% (active) | 17% (inactive) | -7% (inactive) | 100% (active) | inactive | inactive | inactive | inactive
CC[C@H]1CN2CC[C@@H]1C[C@H]2[C@H](O)c1cc(N2CCC(C(N)=O)CC2)nc2ccc(OC)cc12 | 9% (inactive) | 17% (inactive) | -5% (inactive) | 99% (active) | inactive | inactive | inactive | inactive
CN1CC=C(C=Cc2c[nH]c3ccccc23)CC1 | 64% (active) | 14% (inactive) | -1% (inactive) | 86% (active) | inactive | inactive | inactive | inactive
CCCCCCCCNCC(O)c1ccc(Cl)c(Cl)c1 (stereo unspecified) | 87% (active) | -4% (inactive) | -3% (inactive) | 99% (active) | inactive | inactive | inactive | inactive
O=C(c1cc(C(=O)NCc2ccc(Cl)cc2)c(=O)n(Cc2ccc(Cl)cc2)c1)c1cc(Cl)ccc1O | 4% (inactive) | 6% (inactive) | -1% (inactive) | 80% (active) | inactive | inactive | inactive | inactive
COc1ccc(CCNCc2ccc3nc(N)c(C)cc3c2)cc1 | 15% (inactive) | -1% (inactive) | 3% (inactive) | 100% (active) | inactive | inactive | inactive | inactive
COc1ccc(OC)c(C=CC(=O)NC2CCC(CN3CCC(c4c[nH]c5ccccc45)CC3)CC2)c1 (stereo unspecified) | 62% (active) | 43% (inactive) | -4% (inactive) | 98% (active) | inactive | inactive | inactive | inactive
Cc1ccc2c(C3=CCN(CCCCC4(C)C(=O)Nc5c(F)cccc54)CC3)c(C)[nH]c2c1 (stereo unspecified) | 89% (active) | 5% (inactive) | -4% (inactive) | 95% (active) | inactive | inactive | inactive | inactive
CC(C)CNCc1ccc(-c2ccc(CN(C(=O)NC3CCCCC3)C3CCN(Cc4ccccc4)CC3)cc2)cc1 | 88% (active) | 39% (inactive) | -1% (inactive) | 101% (active) | inactive | inactive | inactive | inactive
O=C(/C=C/c1ccc(Cl)c(Cl)c1)NC1CCC(CN2CCC(c3c[nH]c4cc(O)ccc34)CC2)CC1 (stereo unspecified) | 98% (active) | 18% (inactive) | -10% (inactive) | 100% (active) | inactive | inactive | inactive | inactive
COC(=O)C(C)(C)c1ccc(CC(C)NCC(O)c2cccc(C(F)(F)F)c2)cc1 (stereo unspecified) | 98% (active) | 6% (inactive) | -7% (inactive) | 99% (active) | inactive | inactive | inactive | inactive
Cn1nc(-c2ccc(S(=O)(=O)NC3CCC(CN4CCC(c5c[nH]c6ccccc56)CC4)CC3)s2)cc1C(F)(F)F (stereo unspecified) | 29% (inactive) and 24% (inactive) | 35% (inactive) and 38% (inactive) | -2% (inactive) and 9% (inactive) | 98% (active) and 96% (active) | inactive | inactive | inactive | inactive
CCOC(C(=O)OCC1CCCN1C)(c1ccccc1)c1ccccc1 (stereo unspecified) | 3% (inactive) | 13% (inactive) | 6% (inactive) | 97% (active) | inactive | inactive | inactive | inactive
